Compound activity: PubChem, National Center for Advancing Translational Sciences (NCATS)
In the library only some 2.8% were active in any assay of this set; here they are far more common.
IP6K1 inhibitor = Primary qHTS assay for small molecule inhibitors of Inositol hexaphosphate kinase 1 (IP6K1); Inositol hexakisphosphate kinase 1 (Homo sapiens), Q92551; IP6K1 kinase, ADP-Glo luminescence, 2 h; hits give low values; activity change, % (series mostly up to about 58 µM); 140,000 tested, 0.81% active; in the data active = activity change below about -25%; also: % is scaled to controls: 0 for no effect and ±100 for the full control effect
Target sequence (Q92551 whole entry, looked up): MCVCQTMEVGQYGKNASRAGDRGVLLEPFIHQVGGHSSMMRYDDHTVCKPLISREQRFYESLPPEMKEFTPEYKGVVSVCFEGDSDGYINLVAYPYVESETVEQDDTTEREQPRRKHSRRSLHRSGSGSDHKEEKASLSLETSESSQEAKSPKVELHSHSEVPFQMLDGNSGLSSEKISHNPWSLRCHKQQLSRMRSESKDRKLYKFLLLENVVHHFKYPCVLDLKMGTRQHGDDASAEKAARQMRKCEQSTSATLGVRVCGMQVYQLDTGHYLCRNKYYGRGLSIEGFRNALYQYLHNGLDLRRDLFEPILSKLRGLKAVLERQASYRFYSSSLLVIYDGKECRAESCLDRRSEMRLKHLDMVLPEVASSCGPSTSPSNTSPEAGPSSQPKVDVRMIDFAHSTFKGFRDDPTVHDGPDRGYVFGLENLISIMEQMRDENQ
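ADP-Glo luminescence measures ADP made by human IP6K1 during a 2 h RT reaction with ATP/IP6 (mix at 1.3 mM/130 uM); top library doses 57.5 and 19.1 uM final.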
KDM5B inh = Primary screen for KDM5B Histone Demethylases FDH-coupled qHTS. 220,000 tested, 2.6% active. KDM5B demethylase, FDH-coupled NADH fluorescence (FDH is formaldehyde dehydrogenase). Potency, µM (highest dose often 57.7 µM), most hits filed as inhibitors; active = well fitted inhibition curve with a large enough effect; inconclusive = small, poorly fitted or top-dose-only effect; inactive = no such curve, though single readings can be large or run the other way; also: potency is read from the fitted curve at half-maximal effect; 0% is about no effect; nearly all actives have a fitted effect of over 70% in size
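Here, H3K4me3 peptide (12.5 µM in substrate mix) is demethylated by KDM5BΔAP, 200 nM final, after 10 min compound exposure. Formaldehyde product is coupled through FDH (0.25 U/mL in mix) to NADH fluorescence; 30-min ΔRFU feeds dose-response curves.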
Active calls of the source: *.

Cn1c(=O)c2c(n3c4ccccc4nc13)NC(=O)CC2c1cccc(F)c1 (stereo not drawn) was read as IP6K1 inhibitor -3.2 and KDM5B inh inconclusive.
`COc1ccc(C(=O)N2CCc3c(nc4cc[nH]n4c3=O)C2)c(C)c1` gave IP6K1 inhibitor 13.4 and KDM5B inh 28.2µM*.
`COc1ccc(-c2ccc3nnc(CNC(=O)Cc4cccc(OC)c4)n3n2)cc1` gave IP6K1 inhibitor -6.3 and KDM5B inh 25.1µM*.
`COc1ccccc1-c1cc(C(=O)NCc2cccnc2)c2c(c1)N(C)CCO2` gave IP6K1 inhibitor -10.5 and KDM5B inh 39.8µM*.
Screening O=C(N[C@H]1CCN2C(=O)c3cc(-c4ccsc4)ccc3NC(=O)[C@@H]2C1)c1cccs1 returned IP6K1 inhibitor -11.2 and KDM5B inh 22.4µM*.
For Cc1ccc(C#N)c(N2CC[C@@]3(O)CCN(S(=O)(=O)N(C)C)C[C@H]3C2)n1 the results were IP6K1 inhibitor -0.2 and KDM5B inh 28.2µM*.
Screening Cc1ccccc1-c1[nH]nc2ncc(-c3cnn(C)c3)nc12 returned IP6K1 inhibitor 17.0 and KDM5B inh 31.6µM*.
`O=C1CC2(CCN(C(=O)c3cnn4ccccc34)CC2)CN1Cc1ccccc1` gave IP6K1 inhibitor 5.2 and KDM5B inh 20µM*.
`CSc1ccccc1-c1nc(C2CCOC2)no1` (stereo not drawn) gave IP6K1 inhibitor -2.4 and KDM5B inh 28.2µM*.
Screening Clc1ccc(COc2cccc(CNc3nn[nH]n3)c2)c(Cl)c1 returned KDM5B inh inactive.
Screening COc1ccc(-c2ccc3c(c2)C(=O)N2CC[C@H](NS(=O)(=O)c4cccs4)[C@H]2C(=O)N3)cc1 returned IP6K1 inhibitor -7.3 and KDM5B inh 22.4µM*.
For COCCNC(=O)[C@@H]1C[C@H](Oc2ccccc2)CN1C(=O)c1ccc2ncccc2c1 the results were IP6K1 inhibitor 8.8 and KDM5B inh inactive.
Screening N#CC1=C(N)OC2=C(C(=O)CCC2)C1c1ccc(C(F)(F)F)cc1 (stereo not drawn) returned KDM5B inh inactive.
COc1cc(/C=N/OCCOc2ccccc2C(C)=O)cc(Cl)c1OC was read as KDM5B inh inactive.
Screening c1ccc(Cc2noc(CCn3ccnc3-c3ccncc3)n2)cc1 returned IP6K1 inhibitor 3.2 and KDM5B inh inactive.
For CCCc1noc(-c2ccn3c(CNC(=O)Cc4ccccc4OC)nnc3c2)n1 the results were IP6K1 inhibitor 18.2 and KDM5B inh 17.8µM*.
For O=C(Nc1cccs1)N1CCNc2cnc(Nc3cccc(C(F)(F)F)c3)nc2C1 the results were IP6K1 inhibitor -2.4 and KDM5B inh inconclusive.
`O=C1CC2(CCN(C(=O)C3CCc4ccccc43)CC2)CN1Cc1ccccc1` (stereo not drawn) gave IP6K1 inhibitor 9.8 and KDM5B inh inactive.
N#Cc1cccc(NC(=O)N2CCc3nc4cc[nH]n4c(=O)c3C2)c1 was read as IP6K1 inhibitor 0.0 and KDM5B inh inconclusive.
CCC(CC)CN1CC2(CCN(C(=O)c3cn4cccnc4n3)CC2)OC1=O was read as IP6K1 inhibitor 11.1 and KDM5B inh 31.6µM*.
`Cc1nnc2ccc(N3CCN(C(=O)c4ccncc4)CC3)nn12` gave IP6K1 inhibitor -3.3.
For COc1ccc(S(=O)(=O)N2CCCC(Cc3noc(-c4ccncc4)n3)C2)cc1 (stereo not drawn) the results were IP6K1 inhibitor 2.1 and KDM5B inh inactive.
CC(=O)NC1CCN(c2nccc(Nc3ccc(C)cc3)n2)CC1 was read as IP6K1 inhibitor 11.7.
For CCOc1ccc(-c2ccnc(NC[C@@H]3CCCO3)n2)cc1C(=O)O the results were IP6K1 inhibitor -9.7 and KDM5B inh 22.4µM*.
CN(C)c1cccc(-c2nccc3c(=O)cc(N(C)C4CCOCC4)oc23)c1 was read as IP6K1 inhibitor -18.3 and KDM5B inh 28.2µM*.
`O=[S+]1([O-])NC2(CCN(Cc3cccnc3)CC2)COc2ccccc21` gave IP6K1 inhibitor 18.0 and KDM5B inh inactive.
For Cc1ccc(NC(=O)Cn2ccn3nc4c(c3c2=O)CCCCC4)cc1C the results were IP6K1 inhibitor 20.5 and KDM5B inh inactive.
For COc1ccc(CNC(=O)CSc2cc(C)c3ccc(OC)cc3n2)cc1 the results were KDM5B inh inactive.
For CNC(=O)c1cc(-c2ccncc2)cc2c1OCCN2Cc1cccnc1 the results were IP6K1 inhibitor -17.3 and KDM5B inh inactive.
For Cc1ncsc1CN1CCCCC1c1nc(CCOc2ccc(F)cc2)no1 (stereo not drawn) the results were IP6K1 inhibitor 13.1 and KDM5B inh inconclusive.
For Cc1nn(CC(=O)NCc2ccccc2)c(=O)c2nc(C(C)C)sc12 the results were IP6K1 inhibitor 9.7 and KDM5B inh inactive.
For Cc1cc(C)nc(SCCS(=O)c2ccc(C(C)(C)C)cc2)n1 (stereo not drawn) the results were KDM5B inh inactive.
